# In all, about 16,000 compounds went through this assay and about 5,100 (32%) were called active. Inconclusive results (about 25%) are left out. Calls follow the shape of the dose curve; as a rule, active = well fitted curve in the direction sought with a large enough effect; inconclusive = small, poorly fitted or top-dose-only effect, or effect the other way; inactive = no such curve, though single readings can be large or run the other way. This is one part of the list. The source holds several records for some structures; these can differ, active in one and inactive in another.
# Target: Cytochrome P450 3A4 (Homo sapiens) (UniProt P08684)
# Assay: Cytochrome panel assay with activity outcomes
# Settings: recombinant CYP, pro-luciferin dealkylation, luminescence, p450-cyp3a4; series mostly up to 57.1 µM
# % is scaled to controls: 0 for no effect and ±100 for the full control effect.
# Cytochrome P450 3A4 (Homo sapiens), sequence (P08684 whole entry, looked up): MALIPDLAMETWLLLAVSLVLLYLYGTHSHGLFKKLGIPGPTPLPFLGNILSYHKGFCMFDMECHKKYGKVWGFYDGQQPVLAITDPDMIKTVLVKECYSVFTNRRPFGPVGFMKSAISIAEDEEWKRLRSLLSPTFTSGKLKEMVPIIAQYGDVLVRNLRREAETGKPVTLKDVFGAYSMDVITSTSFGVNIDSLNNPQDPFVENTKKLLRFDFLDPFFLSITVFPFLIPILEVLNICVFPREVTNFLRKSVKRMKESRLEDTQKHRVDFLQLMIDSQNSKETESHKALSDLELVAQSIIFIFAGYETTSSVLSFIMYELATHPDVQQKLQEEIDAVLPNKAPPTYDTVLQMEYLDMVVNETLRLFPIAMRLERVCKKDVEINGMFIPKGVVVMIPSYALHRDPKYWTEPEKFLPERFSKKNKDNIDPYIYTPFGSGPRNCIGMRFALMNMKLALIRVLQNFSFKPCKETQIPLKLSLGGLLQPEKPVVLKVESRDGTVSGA
SMILES,"activity, negative = inhibition",AC50
Cc1cc(Cc2cc(C)c(N)cc2N)c(N)cc1N,-12.7% [at 11.4 µM] (inactive),
C(=NC12CN3CN(CN(C3)C1)C2)c1cccs1,inactive,
CCN(CC)c1ccc(/C=C2/C(=O)NC(=O)N(CC3CCCO3)C2=O)cc1 (configuration not stated),inactive,
O=C(Oc1ccc(S(=O)(=O)F)cc1F)c1ccccc1Cl,-5.64% [at 11.4 µM] (inactive),
COc1cc([C@@H](O)CN)ccc1O,inactive,
c1csc(CN2CC[C@@]3(CCCNC3)C2)n1,inactive,
CCCN1CCC[C@@H]2Cc3[nH]ncc3C[C@H]21,inactive,
CNC(C)Cc1ccccc1Sc1ccc(O)cc1 (configuration not stated),-6.72% [at 2.29 µM] (inactive),
CN1[C@@H](C[C@@H](O)c2ccccc2)CCC[C@@H]1C[C@H](O)c1ccccc1,inactive,
CC[C@@]1(O)C(=O)OCc2c1cc1n(c2=O)Cc2cc3ccccc3nc2-1,,6.31 µM (active) and inactive
CC[N+](C)(C)c1cccc(O)c1,inactive,
CC(C)C[C@H](NP(=O)(O)O[C@@H]1O[C@@H](C)[C@@H](O)[C@@H](O)[C@H]1O)C(=O)N[C@@H](Cc1c[nH]c2ccccc12)C(=O)O,inactive,
CSC([N-]/N=C/c1cccc(C)n1)=[S]=[Cu].CS[C@H]([S-])[N-]/N=C/c1cccc(C)n1,,3.98 µM (active)
COc1ccc2[nH]c(C(=O)c3ccccc3)cc2c1,,7.94 µM (active)
N[C@@H](CCCCP(=O)(O)O)C(=O)O,inactive,
O=C(c1cc(=O)[nH]c2ccc(Br)cc12)N1CCC2(CC1)OCCO2,inactive,
O=C1CC[C@@]2(O)[C@H]3Cc4ccc(O)c5c4[C@@]2(CCN3CC2CC2)[C@@H]1O5,inactive,
CC1=C(C)[N+](=O)C2(O)CCCCC2(C)N1[O-] (configuration not stated),inactive,
Cn1c(O)c(C(=N)COc2ccccc2)c(=O)n(C)c1=O,inactive,
CC[C@@H](CO)NC(=O)[C@H]1C=C2c3cccc4c3c(cn4C)C[C@H]2N(C)C1,inactive,
CCS(=O)(=O)Nc1cccc(C(=C2CCCCC2)c2cnc[nH]2)c1,,0.316 µM (active)
CC(C)=C[C@H]1[C@@H](C(=O)OCc2cc3c(cc2Cl)OCO3)C1(C)C,,0.316 µM (active)
Nc1ccccc1O.O.O=C(O)[C@H]1[O][Sb][O][C@H]1C(=O)O,-6.7% [at 11.4 µM] (inactive),
COc1cc2c3cc1Oc1cc(ccc1O)C[C@@H]1c4c(cc(OC)c(O)c4Oc4cccc(c4)C[C@H]3N(C)CC2)CC[N+]1(C)C,inactive,
NC[C@@H](CC(=O)O)c1ccc(Cl)cc1,inactive,
Cc1ccc(S(=O)(=O)NCC2CCC(C(=O)N3CCC4(CC3)OCCO4)CC2)cc1 (configuration not stated),,15.8 µM (active)
CO[C@@H]([CH2][Hg])CN1C(=O)c2ccccc2S1(=O)=O.Cn1c(=O)c2nc[nH]c2n(C)c1=O,2.75% [at 11.4 µM] (inactive),

# Source: PubChem BioAssay AID1851 (National Center for Advancing Translational Sciences (NCATS), 2009)
